Records with an inconclusive call do not appear. The source made the active and inactive calls. Unless noted, calls follow the shape of the dose curve; as a rule, active = well fitted curve in the direction sought with a large enough effect; inconclusive = small, poorly fitted or top-dose-only effect, or another doubt; inactive = no such curve, though single readings can be large; an effect the other way counts as inactive or inconclusive.
How the values were obtained:
[1] = target: Thyroid hormone receptor beta (Homo sapiens) (UniProt P10828); test: qHTS assay for small molecule antagonists of thyroid hormone receptor beta signaling (AID 588547; active = well fitted inhibition curve with a large enough effect in the signal ratio, with a control signal flat, not every such curve was filed as active; the % refers to the signal ratio;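 also: cells stimulated with 0.4 nM T3 agonist during compound exposure; % is scaled to controls: 0 for no effect and ±100 for the full control effect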); details: TR-UAS-bla HEK293, beta-lactamase ratio, antagonist mode, 18 h
Sequence of Thyroid hormone receptor beta (Homo sapiens) (P10828 whole entry, looked up): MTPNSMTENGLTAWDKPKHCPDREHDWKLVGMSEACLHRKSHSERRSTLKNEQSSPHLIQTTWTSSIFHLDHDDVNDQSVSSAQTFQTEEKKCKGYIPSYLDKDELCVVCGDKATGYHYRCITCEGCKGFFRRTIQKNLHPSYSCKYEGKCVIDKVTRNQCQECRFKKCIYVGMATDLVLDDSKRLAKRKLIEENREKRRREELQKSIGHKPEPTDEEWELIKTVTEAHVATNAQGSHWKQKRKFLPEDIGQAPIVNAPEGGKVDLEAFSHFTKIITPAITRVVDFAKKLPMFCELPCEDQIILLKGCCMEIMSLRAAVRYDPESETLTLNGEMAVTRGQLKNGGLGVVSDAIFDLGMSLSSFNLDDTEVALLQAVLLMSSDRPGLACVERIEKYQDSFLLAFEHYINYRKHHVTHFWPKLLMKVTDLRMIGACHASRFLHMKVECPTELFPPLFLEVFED
Method in brief: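 Inhibition of T3-driven (0.4nM final) beta-lactamase reporter activity was measured over 0.59 nM to 92 uM compound after 18 h at 37 C. The cells were GripTite HEK293 TR-UAS-bla in charcoal/dextran-stripped serum, with CCF4 ratio read-out and IC50 from Hill fits.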

[2] = target: Voltage-gated inwardly rectifying potassium channel KCNH2 (Homo sapiens) (UniProt Q12809); test: qHTS Assay for Small Molecule Inhibitors of the Human hERG Channel Activity (AID 588834); details: U2OS BacMam hERG, FluxOR thallium flux fluorescence; series mostly up to 92.2 µM;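 also: U2OS cells transduced with hERG by BacMam; top concentration of the series differs between compounds; % is scaled to controls: 0 for no effect and ±100 for the full control effect; lower thallium flux fluorescence means stronger hERG block; nearly all actives have a fitted effect of over 50% in size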
Sequence of Voltage-gated inwardly rectifying potassium channel KCNH2 (Homo sapiens) (Q12809 whole entry, looked up): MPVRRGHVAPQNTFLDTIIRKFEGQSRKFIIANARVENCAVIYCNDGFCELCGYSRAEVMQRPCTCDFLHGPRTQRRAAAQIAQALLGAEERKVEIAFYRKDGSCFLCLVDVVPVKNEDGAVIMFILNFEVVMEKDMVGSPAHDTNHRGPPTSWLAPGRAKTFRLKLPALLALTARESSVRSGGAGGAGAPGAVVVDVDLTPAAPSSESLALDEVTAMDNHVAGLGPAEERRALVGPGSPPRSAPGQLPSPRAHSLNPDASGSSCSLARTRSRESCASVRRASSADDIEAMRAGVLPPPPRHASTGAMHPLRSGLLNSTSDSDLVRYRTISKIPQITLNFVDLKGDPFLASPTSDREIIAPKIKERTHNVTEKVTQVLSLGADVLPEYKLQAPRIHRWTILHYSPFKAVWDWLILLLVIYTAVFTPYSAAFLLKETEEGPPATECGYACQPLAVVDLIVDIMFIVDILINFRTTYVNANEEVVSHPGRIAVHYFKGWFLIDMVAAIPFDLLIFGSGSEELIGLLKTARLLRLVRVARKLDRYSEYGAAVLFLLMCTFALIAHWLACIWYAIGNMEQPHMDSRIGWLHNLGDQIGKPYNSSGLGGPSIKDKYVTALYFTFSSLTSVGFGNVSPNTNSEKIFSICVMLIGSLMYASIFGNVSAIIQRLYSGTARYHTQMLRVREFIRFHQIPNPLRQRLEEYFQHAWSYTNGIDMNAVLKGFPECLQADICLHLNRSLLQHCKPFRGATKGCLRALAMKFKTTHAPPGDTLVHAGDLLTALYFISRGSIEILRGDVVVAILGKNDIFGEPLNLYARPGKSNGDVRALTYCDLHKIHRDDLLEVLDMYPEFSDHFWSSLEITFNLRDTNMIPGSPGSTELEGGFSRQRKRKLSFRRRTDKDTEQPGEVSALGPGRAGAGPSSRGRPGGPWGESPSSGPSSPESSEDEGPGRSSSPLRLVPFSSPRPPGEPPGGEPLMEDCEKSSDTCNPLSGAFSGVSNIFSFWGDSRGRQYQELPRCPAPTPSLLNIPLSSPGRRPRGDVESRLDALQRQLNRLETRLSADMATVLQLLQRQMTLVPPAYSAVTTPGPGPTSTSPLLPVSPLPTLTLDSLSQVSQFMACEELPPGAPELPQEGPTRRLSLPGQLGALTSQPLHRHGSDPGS
Method in brief: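 Cells were infected with hERG-BacMam virus for 4 hrs at room temperature, grown overnight, then seeded at 2000/well. After dye loading and roughly 10 min compound treatment, thallium influx was triggered and fluorescence recorded.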

[3] = S16 Schwann cell viability assay (CellTiter-Glo assay) (AID 624031); details: S16 rat Schwann cells viability, 24 h; series mostly up to 57.5 µM;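 also: cellular ATP luminescence as a viability measure; plate controls were DMSO-treated cells for no effect and cell-free wells for full effect; nearly all actives have a fitted effect of over 70% in size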
Method in brief: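 Native S16 rat Schwann cells in DMEM/10% FBS without phenol red were incubated overnight, then exposed to compounds for 24 h at 37 °C/5% CO2. Viability was read as ATP luminescence (CellTiter-Glo), normalized to no-cell wells and DMSO (0%).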

[4] = S16 Schwann cell PMP22 intronic element beta-lactamase assay (AID 624044; calls by dose curve;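 also: 0% = DMSO and -100% = potassium clavulanate positive control; nearly all actives have a fitted effect of over 15% in size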); details: S16 rat Schwann cells, PMP22 element beta-lactamase FRET, 24 h; ratio activity, negative = inhibition: at 38.3 µM (top of the series)
Method in brief: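 Beta-lactamase reporter under a PMP22 intronic regulatory element in stable S16 rat Schwann cells; 24 h compound exposure. 460 nm blue signal normalized between DMSO (0%) and potassium clavulanate, with 535 nm FRET tracking viability; curves classed by r2 and response.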

[5] = qHTS assay for small molecule disruptors of the mitochondrial membrane potential - 1 hr assay (AID 651754; calls by dose curve; also: % is scaled to controls: 0 for no effect and ±100 for the full control effect; nearly all actives have a fitted effect of over 35% in size); details: series mostly up to 92.2 µM
Method in brief: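 In this qHTS format, a 1 hr compound treatment of HepG2 cells precedes Mito-MPS staining, and membrane potential is judged from aggregate (red) against monomer (green) fluorescence intensity.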

[6] = qHTS assay for small molecule disruptors of the mitochondrial membrane potential - 5 hr assay (AID 651755; calls by dose curve; also: % is scaled to controls: 0 for no effect and ±100 for the full control effect; nearly all actives have a fitted effect of over 40% in size); details: JC-1-type ratio dye; series mostly up to 92.2 µM
Method in brief: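 Membrane-potential dye readout: red aggregate (540 ex/590 em) versus green monomer (490 ex/535 em) fluorescence after 30 min dye loading, following 5 hr compound exposure at 37C of overnight-plated HepG2 cells.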

[7] = qHTS assay for environmental chemicals that activate the Aryl hydrocarbon Receptor (AhR) signaling pathway (AID 651777); details: 1A2-DRE human hepatoma cells, luciferase, 24 h; activation: active compounds read high; also: % of control where 0% means no effect; nearly all actives have a fitted effect of over 15% in size
Method in brief: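 Human hepatoma 1A2-DRE cells, stably carrying a dioxin response element and CYP1A2 promoter driving luciferase, were exposed to compounds for 24 hr at 37 C and 5% CO2. Luciferase signal was then read after 30 min One-Glo at room temperature.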

[8] = target: Peroxisome proliferator-activated receptor alpha (Homo sapiens) (UniProt Q07869); test: qHTS assay for small molecule agonists of the peroxisome proliferator-activated receptor alpha (PPARalpha) signaling pathway (AID 651778); details: PathHunter PPARalpha complementation, chemiluminescence, 6 h; max response: active compounds read high; also: % of control where 0% means no effect
Sequence of Peroxisome proliferator-activated receptor alpha (Homo sapiens) (Q07869 whole entry, looked up): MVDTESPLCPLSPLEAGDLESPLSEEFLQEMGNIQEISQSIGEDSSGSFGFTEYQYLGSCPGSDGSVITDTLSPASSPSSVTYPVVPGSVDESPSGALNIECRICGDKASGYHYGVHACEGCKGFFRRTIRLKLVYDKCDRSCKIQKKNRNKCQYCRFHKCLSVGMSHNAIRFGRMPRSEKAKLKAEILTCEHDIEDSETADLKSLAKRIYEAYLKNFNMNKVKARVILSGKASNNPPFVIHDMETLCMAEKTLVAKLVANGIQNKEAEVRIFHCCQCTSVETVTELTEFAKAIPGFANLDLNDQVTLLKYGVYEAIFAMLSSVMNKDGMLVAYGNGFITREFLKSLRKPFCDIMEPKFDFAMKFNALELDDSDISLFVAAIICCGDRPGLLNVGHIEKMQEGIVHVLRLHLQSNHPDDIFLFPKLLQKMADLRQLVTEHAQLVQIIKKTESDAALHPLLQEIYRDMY
Method in brief: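 Chemiluminescence from complemented enzyme reported PPARalpha activation in cells after 6 hr of compound treatment at 37 C. The detection reagent was incubated for 60 min at room temperature, and compounds were scored as agonists.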

[9] = target: Nuclear receptor ROR-gamma (Homo sapiens) (UniProt P51449); test: qHTS assay for small molecule antagonists of the retinoid-related orphan receptor gamma (ROR-gamma) signaling pathway (AID 651802); details: ROR-gamma antagonist cell reporter assay; series mostly up to 92.2 µM;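 also: CHO cells with doxycycline-induced ROR-gamma expression; luciferase reporter luminescence driven by ROR response element; % is scaled to controls: 0 for no effect and ±100 for the full control effect; nearly all actives have a fitted effect of over 60% in size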
Sequence of Nuclear receptor ROR-gamma (Homo sapiens) (P51449 whole entry, looked up): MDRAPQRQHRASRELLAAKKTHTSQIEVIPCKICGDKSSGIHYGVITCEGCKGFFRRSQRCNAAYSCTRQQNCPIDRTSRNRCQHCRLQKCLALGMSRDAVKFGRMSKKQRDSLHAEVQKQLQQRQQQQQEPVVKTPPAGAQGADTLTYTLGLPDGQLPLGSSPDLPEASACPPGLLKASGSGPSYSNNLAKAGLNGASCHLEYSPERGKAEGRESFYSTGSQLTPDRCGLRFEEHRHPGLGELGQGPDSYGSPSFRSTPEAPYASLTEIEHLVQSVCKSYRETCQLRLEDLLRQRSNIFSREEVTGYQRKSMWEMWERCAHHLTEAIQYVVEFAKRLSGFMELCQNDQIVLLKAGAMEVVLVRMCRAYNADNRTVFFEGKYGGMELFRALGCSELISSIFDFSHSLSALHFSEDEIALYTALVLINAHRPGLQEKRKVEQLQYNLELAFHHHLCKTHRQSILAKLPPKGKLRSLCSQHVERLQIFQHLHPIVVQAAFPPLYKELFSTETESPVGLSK
Method in brief: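 Doxycycline-induced reporter activity in engineered CHO cells (TET-inducible ROR, RORE-LUC) was measured by luminescence after 16hr compound exposure at 37C.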

[10] = qHTS assay for small molecule agonists of the antioxidant response element (ARE) signaling pathway measured by Nrf2-dependant transcriptional activity - cell viability counter screen (AID 720653; active = well fitted curve in the direction sought with a large enough effect in the repeat runs; an effect the other way counts as inactive or inconclusive; also: % is scaled to controls: 0 for no effect and ±100 for the full control effect); details: ARE-bla HepG2 viability, CellTiter-Glo ATP luminescence, 16 h; max response: active compounds read low
Method in brief: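 Cytotoxicity counter screen: intracellular ATP quantified by CellTiter-Glo luminescence in the same ARE-bla HepG2 plates, after 16 h compound exposure and a 2 h beta-lactamase substrate step.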

[11] = qHTS assay for cell viability of HEK293 cells (AID 743288); details: ATP luminescence (CellTiter-Glo), 18 h; max response: active compounds read low; also: % is scaled to controls: 0 for no effect and ±100 for the full control effect; nearly all actives have a fitted effect of over 50% in size
Method in brief: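 Quantitative high-throughput screen: compounds were pinned onto parental HEK293 cells (2,000 per well) after a minimum 5 h settling at 37 C, incubated 18 h at 37 C, and intracellular ATP measured by luciferase luminescence.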

[12] = qHTS assay for cell viability of the p53RE-bla HCT-116 cell line (AID 743292); details: p53RE-bla HCT-116 viability, ATP luminescence, 16 h; series mostly up to 95 µM; also: % is scaled to controls: 0 for no effect and ±100 for the full control effect; nearly all actives have a fitted effect of over 55% in size
Method in brief: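 CellSensor p53RE-bla HCT-116 cells, 4,000/well, preincubated 5 h at 37 C, then exposed to compounds in DMSO for 16 h at 37 C. Viability read as CellTiter-Glo luminescence (intracellular ATP) after 30 min at room temperature.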

[13] = qHTS profiling for inhibitors of Plasmodium falciparum proliferation (AID 504749); also: nearly all actives have a fitted effect of over 60% in size; also: potency is read from the fitted curve at half-maximal effect;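 as to activity, negative = inhibition: 0% = DMSO vehicle and full inhibition = artemisinin control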; details: P. falciparum in erythrocytes, SYBR Green DNA, 72 h; parasite line B
Method in brief: (§1)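 In a 72 h erythrocytic culture (37 C, humidified, 5% CO2) at 2.5% hematocrit and 0.3% starting parasitemia, compounds were tested; SYBR Green I in detergent lysis buffer stained parasite DNA overnight.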

[14] = tested on: 7G8; test: as above; details: P. falciparum in erythrocytes, SYBR Green DNA, 72 h; series mostly up to 28.7 µM
Method in brief: as §1

[15] = tested on: AA1029; test: as above; details: P. falciparum in erythrocytes, SYBR Green DNA, 72 h; series mostly up to 28.7 µM
Method in brief: as §1

[16] = tested on: AS120; test: as above; details: P. falciparum in erythrocytes, SYBR Green DNA, 72 h; series mostly up to 28.7 µM
Method in brief: as §1

[17] = tested on: ATS189; test: as above; details: P. falciparum in erythrocytes, SYBR Green DNA, 72 h; series mostly up to 28.7 µM
Method in brief: as §1

[18] = tested on: ATS95; test: as above; details: P. falciparum in erythrocytes, SYBR Green DNA, 72 h; series mostly up to 28.7 µM
Method in brief: as §1

[19] = tested on: C2A; test: as above; details: P. falciparum in erythrocytes, SYBR Green DNA, 72 h; series mostly up to 28.7 µM
Method in brief: as §1

[20] = tested on: CP191; test: as above; details: P. falciparum in erythrocytes, SYBR Green DNA, 72 h; series mostly up to 28.7 µM
Method in brief: as §1

[21] = tested on: CP211; test: as above; details: P. falciparum in erythrocytes, SYBR Green DNA, 72 h; series mostly up to 28.7 µM
Method in brief: as §1

[22] = tested on: CP217; test: as above; details: P. falciparum in erythrocytes, SYBR Green DNA, 72 h; series mostly up to 28.7 µM
Method in brief: as §1

[23] = tested on: CP237; test: as above; details: P. falciparum in erythrocytes, SYBR Green DNA, 72 h; series mostly up to 28.7 µM
Method in brief: as §1

[24] = tested on: CP250; test: as above; details: P. falciparum in erythrocytes, SYBR Green DNA, 72 h; series mostly up to 28.7 µM
Method in brief: as §1

[25] = tested on: CP252; test: as above; details: P. falciparum in erythrocytes, SYBR Green DNA, 72 h; series mostly up to 28.7 µM
Method in brief: as §1

[26] = tested on: CP256; test: as above; details: P. falciparum in erythrocytes, SYBR Green DNA, 72 h; series mostly up to 28.7 µM
Method in brief: as §1

[27] = tested on: CP260; test: as above; details: P. falciparum in erythrocytes, SYBR Green DNA, 72 h; series mostly up to 28.7 µM
Method in brief: as §1

[28] = tested on: CP266; test: as above; details: P. falciparum in erythrocytes, SYBR Green DNA, 72 h; series mostly up to 28.7 µM
Method in brief: as §1

[29] = tested on: CP335; test: as above; details: P. falciparum in erythrocytes, SYBR Green DNA, 72 h; series mostly up to 28.7 µM
Method in brief: as §1

[30] = tested on: DIV14; test: as above; details: P. falciparum in erythrocytes, SYBR Green DNA, 72 h; series mostly up to 28.7 µM
Method in brief: as §1

[31] = tested on: DIV17; test: as above; details: P. falciparum in erythrocytes, SYBR Green DNA, 72 h; series mostly up to 28.7 µM
Method in brief: as §1

[32] = tested on: Dd2; test: as above; details: P. falciparum in erythrocytes, SYBR Green DNA, 72 h; series mostly up to 28.7 µM
Method in brief: as §1

[33] = tested on: ECU; test: as above; details: P. falciparum in erythrocytes, SYBR Green DNA, 72 h; series mostly up to 28.7 µM
Method in brief: as §1

[34] = tested on: GB4; test: as above; details: P. falciparum in erythrocytes, SYBR Green DNA, 72 h; series mostly up to 28.7 µM
Method in brief: as §1

[35] = tested on: HB3; test: as above; details: P. falciparum in erythrocytes, SYBR Green DNA, 72 h; series mostly up to 28.7 µM
Method in brief: as §1

[36] = tested on: ICS; test: as above; details: P. falciparum in erythrocytes, SYBR Green DNA, 72 h; series mostly up to 28.7 µM
Method in brief: as §1

[37] = tested on: N140; test: as above; details: P. falciparum in erythrocytes, SYBR Green DNA, 72 h; series mostly up to 28.7 µM
Method in brief: as §1

[38] = tested on: P93_24; test: as above; details: P. falciparum in erythrocytes, SYBR Green DNA, 72 h; series mostly up to 28.7 µM
Method in brief: as §1

[39] = tested on: P94_40; test: as above; details: P. falciparum in erythrocytes, SYBR Green DNA, 72 h; series mostly up to 28.7 µM
Method in brief: as §1

[40] = tested on: PAD; test: as above; details: P. falciparum in erythrocytes, SYBR Green DNA, 72 h; series mostly up to 28.7 µM
Method in brief: as §1

[41] = tested on: PC26; test: as above; details: P. falciparum in erythrocytes, SYBR Green DNA, 72 h; series mostly up to 28.7 µM
Method in brief: as §1

[42] = tested on: SC27B; test: as above; details: P. falciparum in erythrocytes, SYBR Green DNA, 72 h; series mostly up to 28.7 µM
Method in brief: as §1

[43] = tested on: TAB109; test: as above; details: P. falciparum in erythrocytes, SYBR Green DNA, 72 h; series mostly up to 28.7 µM
Method in brief: as §1

[44] = tested on: TAB113; test: as above; details: P. falciparum in erythrocytes, SYBR Green DNA, 72 h; series mostly up to 28.7 µM
Method in brief: as §1

[45] = tested on: TAB165; test: as above; details: P. falciparum in erythrocytes, SYBR Green DNA, 72 h; series mostly up to 28.7 µM
Method in brief: as §1

[46] = tested on: W2; test: as above; details: P. falciparum in erythrocytes, SYBR Green DNA, 72 h; series mostly up to 28.7 µM
Method in brief: as §1

[47] = target: Nuclear receptor subfamily 1 group I member 2 (Rattus norvegicus) (UniProt Q9R1A7); test: qHTS assay for small molecule activators of the rat pregnane X receptor (rPXR) signaling pathway (AID 651751; call rule not given here; also: 0% is about no effect); details: rPXR reporter cells, luciferase (One-Glo), 24 h
Sequence of Nuclear receptor subfamily 1 group I member 2 (Rattus norvegicus) (Q9R1A7 whole entry, looked up): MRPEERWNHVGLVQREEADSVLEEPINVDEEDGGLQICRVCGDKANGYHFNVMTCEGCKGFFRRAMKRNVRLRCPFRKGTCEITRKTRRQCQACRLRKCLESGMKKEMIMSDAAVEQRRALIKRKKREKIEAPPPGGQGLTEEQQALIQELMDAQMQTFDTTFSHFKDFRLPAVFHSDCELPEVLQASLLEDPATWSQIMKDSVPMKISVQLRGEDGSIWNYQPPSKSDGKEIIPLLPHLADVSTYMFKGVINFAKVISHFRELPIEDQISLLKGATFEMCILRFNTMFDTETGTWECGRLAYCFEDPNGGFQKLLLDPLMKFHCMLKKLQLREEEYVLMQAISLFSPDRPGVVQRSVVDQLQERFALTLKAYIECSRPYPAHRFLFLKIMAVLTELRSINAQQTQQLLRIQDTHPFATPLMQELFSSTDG

CO[C@H]1/C=C/O[C@@]2(C)Oc3c(C)c(O)c4c(O)c(c5c(c4c3C2=O)NC2(CCN(CC(C)C)CC2)N=5)=NC(=O)/C(C)=C\C=C\[C@H](C)[C@H](O)[C@@H](C)[C@@H](O)[C@@H](C)[C@H](OC(C)=O)[C@@H]1C
inactive: activity change % (negative = inhibition) [1] 5.09% | Potency [2] | Potency [3] | Potency [4] | Potency [5] | Potency [6] | activation [7] -1.73% | max response [8] -2.63% | Potency [9] | max response [10] -17.5% | max response [11] -15.3% | Potency [12] | Potency [21] | Potency [28] | max response [47] 7.05%
active: Potency [13] 4.47 µM | Potency [14] 7.08 µM | Potency [15] 11.2 µM | Potency [16] 12.6 µM | Potency [17] 5.01 µM | Potency [18] 8.91 µM | Potency [19] 8.91 µM | Potency [20] 8.91 µM | Potency [22] 8.91 µM | Potency [23] 10 µM | Potency [24] 7.08 µM | Potency [25] 8.91 µM | Potency [26] 8.91 µM | Potency [27] 8.91 µM | Potency [29] 13.5 µM | Potency [30] 8.49 µM | Potency [31] 10.7 µM | Potency [32] 7.94 µM | Potency [33] 7.94 µM | Potency [34] 12 µM | Potency [35] 11.2 µM | Potency [36] 8.91 µM | Potency [37] 8.91 µM | Potency [38] 6.31 µM | Potency [39] 8.91 µM | Potency [40] 10 µM | Potency [41] 10.7 µM | Potency [42] 8.91 µM | Potency [43] 11.2 µM | Potency [44] 7.94 µM | Potency [45] 7.94 µM | Potency [46] 4.78 µM

Source: PubChem BioAssay (NCATS)
